About 3,000 (1%) of roughly 290,000 compounds were called active. Only a selection was taken, and actives are over-represented in it overall. Unmarked numbers belong to inactive results. Cut-off read from the data, not from the text of the source: active = inhibition mostly above about 36% (no sharp cut-off); inactive = mostly below about 34%.
experiment: inhibition of NOD1-driven NF-kB reporter – cell-based, luminescence, uHTS, primary screen (AID 1578); details: NOD1-driven NF-kB luciferase reporter cells, at 4 µM, stronger effect = higher value;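 note: HEK-293T reporter cells stimulated with the NOD1 agonist gamma-tri-DAP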

| SMILES | inhibition |
| --- | --- |
| COc1ccc(CNC(=O)CN(Cc2ccc(Cl)cc2)C(=O)c2csnn2)cc1 | -9% |
| Cc1ccc(N2C(=O)/C(=C/c3cccnc3)SC2=S)cc1 | 56.2% |
| O=C(CCc1nc(-c2ccccc2)no1)NCc1ccco1 | 11% |
| Cc1ccc(S(=O)(=O)N2CCCC2)cc1C(=O)NCc1ccccn1 | -26.2% |
| COc1ccc(C2/C(=C(/O)c3ccccc3)C(=O)C(=O)N2C)cc1 (configuration not stated) | -38.6% |
| CC(=O)N1c2ccccc2C(C)(c2ccccc2)CC1(C)C (configuration not stated) | 0.7% |
| Cc1cccc(N(Cc2ccccc2)C(=O)CCl)c1 | -31.5% |
| CCOc1ccc(C(=O)NCCC(=O)N2CCC3(CC2)NCCc2[nH]cnc23)cc1 | -23.8% |
| CCCc1cc(=O)[nH]c(SCC(=O)NCCC2=CCCCC2)n1 | -16.8% |
| CC(=O)Nc1ccc(NC(=O)CCOc2cc(C)ccc2C)cc1 | 46.4% |
| O=C(O)c1cccc(NC(=S)N/N=C/c2cccc(O)c2)c1 | -6.8% |
| CCOC(=O)c1c(C)[nH]c(C)c1S(=O)(=O)N(C)CC(=O)NCc1cccc(Br)c1 | -19.6% |
| CCCCn1c(SCC(=O)N2CCC(C)CC2)nc2ccsc2c1=O | -16.2% |
| Cc1cc(N2CCN(C)CC2)nc2ccc(NC(=O)CCC(=O)NCCC(C)C)cc12 | -10.6% |
| O=C(Nc1ccon1)C12CC3CC(C1)CC(n1cnc([N+](=O)[O-])n1)(C3)C2 | -18.8% |
| FC(F)(F)c1ccc(/C=N/NC(=S)NC2CCCCC2)cc1 | -19.8% |
| O=C(COc1ccccc1)OC(C(=O)c1ccccc1)c1ccccc1 (configuration not stated) | -26.7% |
| CCn1c(SC)nnc1-c1nnc(SC)n1CC | -5.7% |
| O=C(c1cccc(F)c1)N1C2C=CC(C2)C1(C(F)(F)F)C(F)(F)F (configuration not stated) | 23% |
| CC(=O)Nc1cc(ON=C(C)C)cc([N+](=O)[O-])c1 | -34.9% |
| CC(=O)Nc1ccc(NC(=O)CSc2nnc(NC(=O)C3CC3)s2)cc1 | -6.1% |
| CCS(=O)(=O)N1CCN(c2ncnc3sc(C)c(C)c23)CC1 | -20% |
| COc1cccc(NC(=S)N2C3CCCC2CC(NC(=O)C2CC2)C3)c1 (configuration not stated) | -11.4% |
| Cc1cc(-c2ccc(C(C)C)c(S(=O)(=O)NCCN3CCC(C)CC3)c2)on1 | -17.2% |
| O=C(Nc1nc2ccc(S(=O)(=O)N3CCCC3)cc2s1)c1ccccn1 | -16.1% |

| SMILES | inhibition |
| --- | --- |
| Cc1ccnc(Cc2ccccc2)n1 | -4.5% |
| COc1ccc(C(=O)C2CCCN(C(=O)COc3ccc(C(C)=O)cc3)C2)cc1F (configuration not stated) | -21.9% |
| Cn1c(Cc2ccccc2)nnc1SCC(=O)N1CCN(c2ccccc2)CC1 | -14.3% |
| O=C(COC(=O)c1cccc(O)c1)NCc1ccc2c(c1)OCO2 | -14.3% |
| CN(NS(=O)(=O)c1ccc(Cl)cc1)c1nc(C(F)(F)F)nc2ccccc12 | 26% |
| Cc1ccc(-c2nc(CSCC(=O)NC3CCN(Cc4ccccc4)CC3)c(C)o2)cc1 | 16% |
| NCCN1C(=O)S/C(=C\c2ccc3c(c2)OCO3)C1=O | 27.3% (active) |
| O=C(NC1CC1)c1ccc(-c2nc3ccccc3s2)s1 | 70.1% (active) |
| CCCOc1ccc(C(=O)C(CN2CCCC2)c2ccccc2)cc1 (configuration not stated) | 31.5% |
| Cc1nnc(NC(=O)CN2CCN(Cc3c(Cl)cccc3Cl)CC2)s1 | 2.8% |
| O=C(CCl)N(C/C=C/c1ccccc1)c1ccc2c(c1)OCCO2 | 54.1% (active) |
| O=C(O)c1ccc(NCc2cccnc2)c([N+](=O)[O-])c1 | -17.4% |
| CCC(=O)Nc1sc2c(c1C(=O)N(C)C)CCCCC2 | -18.5% |
| O=C(/C=C\Nc1ccccn1)c1ccccc1 | -49.1% |
| COc1ccc(-c2cn(-c3ccc(Br)cc3)c3[n+]2CCS3)cc1 | -4.3% |
| CC(=O)Nc1cccc(NC(=S)Nc2ccc(F)c(Cl)c2)c1 | 3% |
| CCn1cc([N+](=O)[O-])c(C(=O)Nc2nc(-c3ccc(C)c(C)c3)c(C)s2)n1 | -63.4% |
| CCOc1ccc(C2C(C(=O)c3ccco3)=C(O)C(=O)N2CCN2CCOCC2)cc1 (configuration not stated) | 8.2% |
| COC(=O)c1c(NC(=O)CCl)sc(C(=O)N2CCOCC2)c1C | 80.5% (active) |
| CC1(C)C(C=C(Cl)Cl)C1C(=O)N/N=C/c1ccccc1F (configuration not stated) | 80.1% (active) |
| O=C1N=C(N2CCOCC2)S/C1=C\c1ccncc1 | -7.7% |
| CN(c1ccccc1)c1ccc(/C=C/[N+](=O)[O-])cc1 | 105% (active) |
| COc1ccc(-n2c(Cc3cccn3C)nnc2SCC(=O)Nc2ccccc2OC)cc1 | 55% |
| CCn1c2c(c3cc(Br)ccc31)CCC/C2=N\O | 15.3% |
| C/C(CC(=O)NC(C)(C)C)=N\NC(=O)COc1ccc(C)cc1Br | -14% |

| SMILES | inhibition |
| --- | --- |
| COc1cc(CNc2cccc3[nH]c(C(F)(F)F)nc23)cc(OC)c1 | 33% (active) |
| COc1ccc(-c2cc(=O)oc3cc(OC(=O)C4CCCCC4)ccc23)cc1 | 87.8% (active) |
| Cc1csc(NC(=O)c2ccc(=O)[nH]c2)n1 | -4.6% |
| CSCCC(NC(=O)c1ccccc1)C(=O)Nc1ccc(C)cc1 (configuration not stated) | 1.6% |
| O=C(Cc1c(Cl)cccc1Cl)Nc1ccncc1Cl | 5.2% |
| Cc1c(CCC(=O)O)c(=O)oc2c(C)c3occ(-c4ccc(Br)cc4)c3cc12 | 27.8% |
| Nc1nnc(SCc2nnc(-c3ccccc3)o2)s1 | -21% |
| COc1ccc(NC(=O)CN2CCN(c3c(C)cccc3C)CC2)cc1 | -8.8% |
| CCCCN(Cc1ccccc1)c1ncnc2nc[nH]c12 | -41% |
| CN(C(=O)CCl)C1CCCc2ccccc21 (configuration not stated) | 55.5% (active) |
| COc1cccc(C2C(C#N)=C(N)Oc3cc(C)n(Cc4ccccn4)c(=O)c32)c1OC (configuration not stated) | -19.6% |
| COc1ccc(S(=O)(=O)NC(N)=NCCc2ccc(OC)c(OC)c2)cc1C | -11.6% |
| COCc1cc(C2C(C(=O)c3ccco3)=C(O)C(=O)N2CCOCCO)ccc1O (configuration not stated) | -32.2% |
| O=S(=O)(c1ccc(F)cc1)c1snnc1-c1ccccc1 | 24.9% |
| O=C(Nc1ccc(-c2n[nH]c(=S)o2)cc1)c1ccccc1Cl | -4.7% |
| COc1ccc(/C=C2\CC/C(=C\c3ccc(OC)cc3OC)C2=O)c(OC)c1 | -1.2% |
| CCCCCCC(C)NC(=S)Nc1cc(S(=O)(=O)N(C)C)ccc1C (configuration not stated) | -10.2% |
| O=[N+]([O-])c1ccc(NCc2ccc3c(c2)OCO3)cc1 | 88.5% (active) |
| Nc1ccc(Oc2ccc(F)cc2)nc1 | -4.6% |
| CN(C)c1ccc(/C=C/c2c([N+](=O)[O-])c(=O)n(C)c(=O)n2C)cc1 | -9.1% |
| CC1CCC(C(C)C)C(OCC(O)CN2CCCC(C)C2)C1 (configuration not stated) | -44.4% |
| Cn1ncc(Cl)c1C(=O)Nc1sc2c(c1C(N)=O)CCC2 | -24.6% |
| COc1ccc(-c2nc3ccccc3s2)cc1 | -35.3% |
| CC(=O)Nc1c(C(=O)O)oc2ccc(Cl)cc12 | 2.5% |
| CCOC(=O)c1cnc2ccc(OC)cc2c1NCc1ccccc1 | 3.2% |

| SMILES | inhibition |
| --- | --- |
| CCOC(=O)NC(=O)/C(C#N)=N\Nc1cccc(Cl)c1 | 55.7% (active) |
| Cc1ccc(-c2nc3n(n2)Cc2ccccc2-3)cc1 | -27.4% |
| COc1cccc2cc(-c3cc(=O)oc4ccc(OCC(C)=O)cc34)oc12 | 39% |
| CC(C(=O)Nc1c2c(cc3c1CCC3)CCC2)N1CCCC1 (configuration not stated) | 63.4% (active) |
| CCOc1ccc2c(c1)OC(c1ccc(OC)cc1)(C(F)(F)F)NC2=O (configuration not stated) | -30.6% |
| Cc1ccc(NC(=O)Cn2nnc3ccccc32)c(C)c1 | -16.7% |
| Cc1cc(C(=O)CCl)c(C)n1-c1ccon1 | 28.2% |
| OCC1(CCOc2ccccc2)CCN(CC2=Cc3cc(Cl)ccc3OC2)CC1 | -37.6% |
| COc1ccc(NC(=O)CC(C(=O)O)N2CCCCC2)cc1 (configuration not stated) | 2.5% |
| COc1ccc(Br)cc1CNC(=O)CN1C(=O)C(c2ccccc2)Oc2cccnc21 (configuration not stated) | 18.1% |
| CC(C)c1ccc2c(c1)C1Cc3ccccc3C1N2 (configuration not stated) | -15.3% |
| Cc1cc(C(=O)CSc2nncn2C)c(C)n1-c1ccccc1 | -35.2% |
| CC(NC(=O)CCCc1c[nH]c2ccccc12)c1ccc(F)cc1 (configuration not stated) | 51.3% (active) |
| COc1cc(-c2cc(C(=O)Nc3ccc(O)cc3)c3ccccc3n2)cc(OC)c1OC | 6.4% |
| Cc1nc2c(ccc3nc(NC(=O)Cc4cccc5ccccc45)sc32)s1 | -33% |
| COc1ccc(C(=O)/C=C/C(=O)N(CC(=O)NC2CCCCC2)CC2CCCO2)c(O)c1 (configuration not stated) | 68.4% (active) |
| OC1CCCN(CC(O)c2ccccc2)C1 (configuration not stated) | -32.3% |
| COc1ccc(CCNc2oc(COc3ccccc3)nc2C#N)cc1 | -56.7% |
| CCOC(=O)CON1C(=O)C(=O)N(OCC(=O)OCC)C2CCCCC21 (configuration not stated) | -26.3% |
| CCOc1ccc(C(Nc2cccnc2)c2cc(Cl)c3cccnc3c2O)cc1 (configuration not stated) | 67.5% (active) |
| N#Cc1cc([N+](=O)[O-])ccc1NC(=O)COC(=O)CC1CCCC1 | -12.2% |
| O=C(CCC(=O)OCC(=O)c1ccc(-c2ccccc2)cc1)Nc1cccc(Cl)c1 | 7.8% |

From PubChem BioAssay AID1578 (Sanford-Burnham Center for Chemical Genomics, 2009)
